High-throughput results from PubChem.
Rows were chosen to be rich in hits. Some 3% of all compounds tested hit in one or more screens of this group.
TRPM1 prom inh: reduces MITF-dependent TRPM1 promoter luciferase signal | inhibition, % at 12.5 µM | actives 0.83% (n = 330,000) | SK-MEL-5 TRPM1 promoter luciferase, 24 h;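 active = mean inhibition across replicates of 60% or more, whatever share of single replicates reaches that level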
ABHD5 PLIN5 PPI: blocks binding of human ABHD5 to perilipin-5. Q00G26+Q8WTS1. actives 0.78% (n = 360,000). Split G. princeps luciferase complementation, luminescence, 4 h. inhibition, % at 4 µM;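 active = inhibition above the mean inhibition across every tested compound plus 3 SD, cut at about 22% in these data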
Target sequence (Q00G26 whole entry, looked up): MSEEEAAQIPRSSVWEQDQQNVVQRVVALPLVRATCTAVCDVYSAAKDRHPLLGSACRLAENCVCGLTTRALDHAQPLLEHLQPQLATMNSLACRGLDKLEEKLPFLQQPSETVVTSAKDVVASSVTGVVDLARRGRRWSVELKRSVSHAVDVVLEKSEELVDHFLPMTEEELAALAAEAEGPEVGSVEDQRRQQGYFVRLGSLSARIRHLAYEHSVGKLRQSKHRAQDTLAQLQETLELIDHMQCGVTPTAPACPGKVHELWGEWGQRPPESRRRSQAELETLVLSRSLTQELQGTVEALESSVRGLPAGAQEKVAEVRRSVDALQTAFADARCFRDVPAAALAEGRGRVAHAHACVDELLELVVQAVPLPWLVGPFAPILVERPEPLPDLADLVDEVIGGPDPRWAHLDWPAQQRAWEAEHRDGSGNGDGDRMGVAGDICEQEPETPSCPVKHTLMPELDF
Target sequence (Q8WTS1 whole entry, looked up): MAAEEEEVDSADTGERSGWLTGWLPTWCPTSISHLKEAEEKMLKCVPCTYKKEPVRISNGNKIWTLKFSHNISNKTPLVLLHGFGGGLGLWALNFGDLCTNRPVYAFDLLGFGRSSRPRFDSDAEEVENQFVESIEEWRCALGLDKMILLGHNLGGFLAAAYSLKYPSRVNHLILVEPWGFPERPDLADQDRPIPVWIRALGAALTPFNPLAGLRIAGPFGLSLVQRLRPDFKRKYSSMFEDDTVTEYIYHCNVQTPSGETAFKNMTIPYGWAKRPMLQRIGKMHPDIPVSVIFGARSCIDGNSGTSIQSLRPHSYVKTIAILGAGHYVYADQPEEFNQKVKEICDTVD
CF NFkB block: cystic fibrosis NF-kB activation inhibition; actives 0.86% (n = 360,000); KKLEB NF-kB-GFP reporter, PAF-induced, GFP fluorescence overnight; inhibition, % at 5 µM;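 active = at least 50% inhibition at 5 µM, scaled per plate between neutral and stimulator controls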;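 also: PAF is a Pseudomonas aeruginosa culture filtrate used as stimulus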
Peg3 promoter: inhibitors of Peg3 promoter; HeLa PEG-Prom luciferase reporter, luminescence, overnight; inhibition, % at 20 µM; actives 1.7% (n = 360,000);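 active = inhibition of at least 50% at 20 µM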
HIF-2a inh: blocks HIF-2a reporter activity | actives 0.72% (n = 360,000) | inhibition, % at 18.8 µM | AID 624352 | 786-0 RCC cells HIF-2a reporter, luciferase luminescence, overnight;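 active = inhibition of the luminescence signal of 40% or more relative to plate controls, in a single-dose primary screen at 18.75 µM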
KKLEB cytotox: reduces viability of KKLEB cystic fibrosis airway cells; KKLEB CF airway cells viability, ATPlite luminescence, overnight; stronger effect = lower value; cells stimulated with P. aeruginosa culture filtrate; activity change (cytotoxicity), % at 5 µM; actives 0.36% (n = 360,000);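 active = corrected activity change at or below -50% at 5 µM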
ABHD5-PLIN5 conf: ABHD5-PLIN5 interaction inhibition, confirmed | actives 67% (n = 2,200) | inhibition, % at 4 µM | shares compounds with ABHD5 PLIN5 PPI | biochemical ABHD5-PLIN5 interaction, luminescence | AID 651612; in the data active = inhibition above about 23%
HNF4 split-luc: active in HNF4 split-luciferase counter-screen for ABHD5-PLIN5 inhibitors; inhibition, % at 4 µM; shares compounds with ABHD5 PLIN5 PPI; HNF4 dimerization, luminescence, biochemical; actives 77% (n = 2,200);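 active = mean inhibition across replicate wells exceeding the computed hit threshold, cut at about 13% in these data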;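 also: light from luciferase halves that rejoin when HNF4 fusion proteins dimerize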
Numbers stand for hits; i = inactive; nt = no result given.

SMILES | TRPM1 prom inh | ABHD5 PLIN5 PPI | CF NFkB block | Peg3 promoter | HIF-2a inh | KKLEB cytotox | ABHD5-PLIN5 conf | HNF4 split-luc
O=C(NCCCN1CCCCC1)C1CCN(S(=O)(=O)N2CCC3(CC2)OCCO3)CC1 | i | i | i | i | i | i | nt | nt
C#CCOCCOCCOCCNc1nc(N2CCN(C(=O)CCCCCCCCCCNC(=O)[C@@H](CCSC)n3cc(CCO)nn3)CC2)nc(N2CCN(C(=O)CCCCCCCCCCNC(=O)[C@H](CO)n3cc(CCCCCN)nn3)CC2)n1 | i | 45.9 | i | i | i | i | i | i
N=C1C=CC(=C(c2ccc(N)cc2)c2ccc(N)cc2)C=C1 | i | 33.8 | i | i | i | i | 56.1 | 59.5
Cc1ccc(S(=O)(=O)N2CCCCC2C)cc1[N+](=O)[O-] (stereo not given) | i | i | i | i | i | i | nt | nt
O=C(C[C@H]1C[C@H](C(=O)N2CCOCC2)[C@@]2(CCC3CCCC3)c3[nH]c4cc(-c5ccco5)ccc4c3CCN2C1=O)NCc1cccc(C(F)(F)F)c1 | i | 23.5 | i | i | i | i | i | i
COC(=O)c1cc(C)nc2c1C(=O)C(=O)C=C2N1CCOCC1 | 84.0 | 38.7 | 88.3 | 100.1 | 82.6 | -58.1 | 73.0 | 53.1
O=C1/C(=C/c2ccncc2)CCc2ccccc21 | i | 34 | i | i | i | i | 62 | 59
O=C(NNc1nc2ccccc2nc1C(F)(F)F)c1ccccc1 | i | i | i | i | i | i | nt | nt
Cn1c(=O)c2c(ncn2CC(=O)N/N=C/C=C/c2ccco2)n(C)c1=O | i | 30.7 | i | i | i | i | i | 31.6
CCOc1ccc(C(=O)CC(Sc2ccc(C)cc2)C(=O)O)cc1 (stereo not given) | i | 60 | i | i | i | i | i | 69
Cc1ccc(Cn2c(=S)[nH]c3ccc(N4CCOCC4)cc3c2=O)o1 | i | 31 | i | i | i | i | 43 | 91
S=C(NCCCN1CCOCC1)N1CCN(c2nc(-c3ccc(Cl)cc3)cs2)CC1 | i | 32.5 | i | 75.5 | i | i | i | i
Cc1ccc(/C=N/NC(=O)Cc2ccc(Cl)cc2)s1 | i | i | i | i | i | i | nt | nt
CCCCCCCCN1C(=O)[C@H](CC(=O)NCc2ccc(C)o2)C[C@@]2(C(=O)OCC)CCC=C12 | nt | 31 | nt | nt | i | nt | 28 | 16
CCc1noc(C)c1C(=O)Nc1ccccc1C(C)(C)C | i | i | i | i | i | i | nt | nt
COc1cc(C2NC(=O)c3ccccc3O2)cc(OC)c1OC (stereo not given) | i | i | i | i | i | i | nt | nt
Cc1ccc(C)c(NC(=O)C2CC(=O)N(C3CCCCC3)C2)c1 (stereo not given) | i | i | i | i | i | i | nt | nt
COc1ccc(C=C2CCC3C(=O)CCCC3(C)C2=O)cc1 (stereo not given) | nt | i | i | i | i | i | nt | nt
CCN1CCN(c2ccc(S(=O)(=O)N3CCCCC3)cc2NC(=O)c2ccccc2)CC1 | i | i | i | i | i | i | nt | nt
CN(C)CCCN(C(=O)c1ccc2c(c1)OCCO2)c1nc2cc3c(cc2s1)OCO3 | i | i | i | i | i | i | nt | nt
CNC(=O)/C(C#N)=C/c1ccc(-c2nc3ccccc3s2)o1 | nt | 35 | i | i | i | i | i | i
O=C1Nc2ccc(Br)cc2/C1=C/C1CC=CCC1 (stereo not given) | i | 25 | i | i | i | i | 53 | 38
CCn1c(/C=C/c2ccc(O)c(O)c2)nc2ccccc2c1=O | i | i | i | i | i | i | nt | nt
COc1ccc(C)c2sc(NC(=O)C3=COCCO3)nc12 | i | i | i | i | i | i | nt | nt
O=C(NCC(=O)N1CCOCC1)c1ccccc1 | i | i | i | i | i | i | nt | nt
SMILES | TRPM1 prom inh | ABHD5 PLIN5 PPI | CF NFkB block | Peg3 promoter | HIF-2a inh | KKLEB cytotox | ABHD5-PLIN5 conf | HNF4 split-luc
CN(C)CCNC(=O)c1ccc(COc2ccc(Cl)cc2Cl)cc1 | i | 27 | i | 54 | i | i | i | i
CCOC(=O)C1CCN(Cc2cc(Cl)c3ccccc3c2O)CC1 | i | 66 | i | i | i | i | i | 55
COc1cccc(/C=N/NC(=O)c2cccc([N+](=O)[O-])c2)c1OS(=O)(=O)c1ccccc1 | i | i | i | i | i | i | nt | nt
COc1ccccc1C(=O)Nc1sc(C(=O)N2CCCC2)c(C)c1C#N | i | 60.4 | i | i | i | i | i | i
Cc1ccc(-c2ccc(SCC(=O)Nc3cc(C)on3)nn2)cc1 | i | 55 | i | i | i | i | i | i
COc1ccc(OC)c2sc(NC(=O)C3=COCCO3)nc12 | i | 37.9 | i | i | i | i | i | i
COc1ccc(OCC(=O)Nc2nonc2NC(=O)COc2ccc(OC)cc2)cc1 | i | i | i | i | i | i | nt | nt
O=C(Cn1nc(CNc2ccc(Cl)cc2)[n+]2c1CCCCC2)c1ccccc1 | i | 25.2 | i | i | i | i | i | i
CC(OC(=O)/C=C/c1ccc2ccccc2n1)C(=O)Nc1ccc(S(N)(=O)=O)cc1 (stereo not given) | i | 25.4 | i | i | i | i | 28.2 | 20.7
CCOc1ccc(NC(=O)Nc2cc(OCC(F)(F)F)cc(OCC(F)(F)F)c2)cc1 | i | i | i | i | i | i | nt | nt
COC(=O)c1ccc2nc(-c3ccc(C)cc3)c(Cc3ccc(C)cc3)n2c1 | nt | i | nt | nt | i | nt | nt | nt
O=C(/C=C/c1ccc(F)cc1)c1cc(Br)ccc1O | i | i | i | i | i | i | nt | nt
Cc1cc(OC(C)C(=O)NCc2cccnc2)c2c(C)cc(=O)oc2c1 (stereo not given) | i | i | i | i | i | i | nt | nt
O=C(/C=C/c1ccc(-c2ccccc2[N+](=O)[O-])o1)c1ccco1 | i | 29.8 | i | i | i | i | 63.7 | 48.4
CNc1nc(Cl)nc2c1ncn2-c1ccccc1 | i | i | i | i | i | i | nt | nt
Cc1cc(C)cc(N2C(=O)C=CC2=O)c1 | i | 35.1 | 89.0 | 106.2 | i | i | 28.8 | 88.5
O=c1c(Br)ccc(Br)cc1Br | 102 | 84 | 91 | 95 | 89 | -94 | 101 | 111
C#CCOCCOCCOCCNc1nc(N2CCOCC2)nc(N2CCN(C(=O)CCCCCCCCCCNC(=O)[C@H]([C@@H](C)CC)n3cc(CCCCN=C(N)N)nn3)CC2)n1 | i | 33.9 | i | i | i | i | i | i
Cc1cc(-c2csc3ncnc(N4CCN(C)CC4)c23)cc(C)c1C | i | i | i | i | i | i | nt | nt
CCCCCCCCCCCCCCCC[n+]1cccc2ccccc21 | 103 | 35 | 66 | 104 | 94 | -68 | i | i
CC(C)[C@H](NS(=O)(=O)c1ccccc1F)C(=O)NC1CCCCC1 | i | i | i | i | i | i | nt | nt
